Experimental data taken from PubChem BioAssay (NCATS).
Where “and” joins values, the source holds several entries; their conditions need not be identical. Identical values can stand only once. Records with an inconclusive call do not appear. A call without a number means that no potency is given here. Calls of active or inactive are those of the source. Unless noted, the call rests on the fitted dose curve.

How the values were obtained:
[1] = qHTS assay for small molecule agonists of retinoid X receptor alpha signaling (AID 588544); details: HEK293T RXRa-UAS-bla, beta-lactamase reporter, 18 h; 530 nm emission
[2] = target: Retinoic acid receptor RXR-alpha (Homo sapiens) (UniProt P19793); assay: as above; details: HEK293T RXRa-UAS-bla, beta-lactamase reporter, 18 h; series mostly up to 76.7 µM
Sequence of Retinoic acid receptor RXR-alpha (Homo sapiens) (P19793 whole entry, looked up): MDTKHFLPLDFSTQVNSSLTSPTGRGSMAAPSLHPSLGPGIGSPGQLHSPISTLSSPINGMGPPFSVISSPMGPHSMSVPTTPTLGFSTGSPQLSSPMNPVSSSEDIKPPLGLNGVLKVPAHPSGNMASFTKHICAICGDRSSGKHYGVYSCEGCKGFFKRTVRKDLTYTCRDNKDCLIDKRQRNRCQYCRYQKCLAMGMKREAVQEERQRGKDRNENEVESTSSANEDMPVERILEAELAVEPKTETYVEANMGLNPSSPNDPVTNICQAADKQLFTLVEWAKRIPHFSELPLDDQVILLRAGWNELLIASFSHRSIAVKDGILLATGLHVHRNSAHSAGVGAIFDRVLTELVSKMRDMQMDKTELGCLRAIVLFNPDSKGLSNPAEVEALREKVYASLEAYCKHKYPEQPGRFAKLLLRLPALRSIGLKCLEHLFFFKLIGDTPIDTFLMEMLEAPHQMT

[3] = target: Thyroid hormone receptor beta (Homo sapiens) (UniProt P10828); assay: qHTS assay for small molecule agonists of thyroid hormone receptor beta signaling (AID 588545); details: TR-UAS-bla GripTite HEK 293, beta-lactamase ratio, agonist mode, 18 h, percent of T3 response, DMSO as zero; series mostly up to 76.7 µM
Sequence of Thyroid hormone receptor beta (Homo sapiens) (P10828 whole entry, looked up): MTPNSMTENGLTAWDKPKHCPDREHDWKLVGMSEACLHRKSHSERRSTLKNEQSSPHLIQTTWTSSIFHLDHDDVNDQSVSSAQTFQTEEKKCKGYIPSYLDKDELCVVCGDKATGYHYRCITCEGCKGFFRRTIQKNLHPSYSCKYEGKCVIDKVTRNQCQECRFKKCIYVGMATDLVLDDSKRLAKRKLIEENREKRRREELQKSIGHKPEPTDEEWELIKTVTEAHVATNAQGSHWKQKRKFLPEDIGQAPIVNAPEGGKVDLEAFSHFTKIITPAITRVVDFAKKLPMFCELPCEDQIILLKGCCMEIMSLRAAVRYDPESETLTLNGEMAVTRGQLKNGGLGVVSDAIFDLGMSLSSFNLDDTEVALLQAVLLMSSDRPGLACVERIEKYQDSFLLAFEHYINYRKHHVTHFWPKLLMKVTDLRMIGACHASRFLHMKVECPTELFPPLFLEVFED
Outline: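 TR-UAS-bla-GripTite HEK 293 cells in medium with 2% charcoal/dextran FBS, 0.1 mM NEAA and 1 mM sodium pyruvate were treated with titrated compounds for 18 hrs at 37 C. Beta-lactamase reporter was read with CCF4 dye (ex 405, em 460/530 nm); EC50 from Hill fits.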

[4] = qHTS assay for small molecule antagonists of retinoid X receptor alpha signaling (AID 588546; active means well fitted inhibition curve with a large enough effect in the signal ratio, with a control signal flat, not every such curve was filed as active; the % refers to the signal ratio;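 further: cells stimulated with 9-cis-retinoic acid as agonist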); details: HEK293T RXRa-UAS-bla, beta-lactamase ratio, antagonist mode; measured here: W530 green channel, cytotoxicity proxy
Outline: (§1)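 Beta-lactamase reporter inhibition, read as CCF4 fluorescence ratio (ex 405, em 460/530 nm) after 2 h at RT. HEK293T UAS-bla cells, 2500/well, were stimulated with 9-cis-RA at 500 or 100 nM final alongside test compound for 18 h at 37 C.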

[5] = target: Retinoic acid receptor RXR-alpha (Homo sapiens) (UniProt P19793); assay: as above; details: HEK293T RXRa-UAS-bla, beta-lactamase ratio, antagonist mode
Outline: as §1

[6] = target: Thyroid hormone receptor beta (Homo sapiens) (UniProt P10828); assay: qHTS assay for small molecule antagonists of thyroid hormone receptor beta signaling (AID 588547; active means well fitted inhibition curve with a large enough effect in the signal ratio, with a control signal flat, not every such curve was filed as active; the % refers to the signal ratio;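 further: cells stimulated with 0.4 nM T3 agonist during compound exposure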); details: TR-UAS-bla HEK293, beta-lactamase ratio, antagonist mode, 18 h
Outline: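 TR-UAS-bla GripTite HEK293 cells in 2% charcoal/dextran FBS medium were preincubated 4 h at 37 C, given compound (0.59 nM to 92 uM) plus 0.4 nM T3 (final) for 18 h, then CCF4 for 2 h at RT; Hill fit gave IC50.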

[7] = qHTS assay for small molecule activators of the p53 signaling pathway (AID 651743; active means well fitted activation curve with a large enough effect in the signal ratio, not every such curve was filed as active; the % refers to the signal ratio); details: HCT-116 p53RE-bla, beta-lactamase FRET ratio, 16 h; stronger effect = higher value
Outline: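 Agonist-mode quantitative HTS in HCT-116 cells carrying a p53-response-element beta-lactamase reporter; 16 h compound treatment at 37 C, then FRET substrate loading for 2 h at room temperature and fluorescence read.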

[8] = qHTS assay for small molecule activators of the nuclear factor-kappa B (NF-kB) signaling pathway (AID 651749; active means well fitted activation curve with a large enough effect in the signal ratio; the % refers to the signal ratio); details: NF-kB-bla ME-180 cells, beta-lactamase FRET ratio, 16 h; stronger effect = higher value
Outline: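 Human ME-180 cervical cells with an NF-kB-bla construct; compounds added via 23 nL pin transfer, DMSO as vehicle; incubation 16 hr. Reporter activity measured by FRET disruption.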

[9] = qHTS assay for small molecule disruptors of the mitochondrial membrane potential - 1 hr assay (AID 651754); details: series mostly up to 92.2 µM; further: nearly all actives have a fitted effect of over 35% in size
Outline: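 Loss of mitochondrial potential shifts the cationic dye from red mitochondrial aggregates to green cytoplasmic monomers. Cells (HepG2) are treated with compound for 1 hr before a 30 min dye incubation at 37C.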

[10] = qHTS assay for small molecule disruptors of the mitochondrial membrane potential - 5 hr assay (AID 651755); details: JC-1-type ratio dye; series mostly up to 92.2 µM; further: nearly all actives have a fitted effect of over 40% in size
Outline: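 Seed HepG2 overnight, add compound, incubate 5 hr at 37C and 5% CO2, stain 30 min with Mito-MPS, then measure monomer (490/535 nm) and aggregate (540/590 nm) fluorescence.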

[11] = qHTS assay for environmental chemicals that activate the Aryl hydrocarbon Receptor (AhR) signaling pathway (AID 651777; active means well fitted curve in the direction sought with a large enough effect; an effect the other way counts as inactive or inconclusive; further: nearly all actives have a fitted effect of over 15% in size); details: 1A2-DRE human hepatoma cells, luciferase, 24 h; activation: stronger effect = higher value
Outline: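 Concentration–response screening used 1,200 1A2-DRE cells per well, 24 hr compound exposure (37 C, 5% CO2), and One-Glo luminescence as the AhR-driven CYP1A2 reporter signal.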

[12] = target: Peroxisome proliferator-activated receptor alpha (Homo sapiens) (UniProt Q07869); assay: qHTS assay for small molecule agonists of the peroxisome proliferator-activated receptor alpha (PPARalpha) signaling pathway (AID 651778; active means well fitted curve in the direction sought with a large enough effect; an effect the other way counts as inactive or inconclusive); details: PathHunter PPARalpha complementation, chemiluminescence, 6 h; stronger effect = higher value
Sequence of Peroxisome proliferator-activated receptor alpha (Homo sapiens) (Q07869 whole entry, looked up): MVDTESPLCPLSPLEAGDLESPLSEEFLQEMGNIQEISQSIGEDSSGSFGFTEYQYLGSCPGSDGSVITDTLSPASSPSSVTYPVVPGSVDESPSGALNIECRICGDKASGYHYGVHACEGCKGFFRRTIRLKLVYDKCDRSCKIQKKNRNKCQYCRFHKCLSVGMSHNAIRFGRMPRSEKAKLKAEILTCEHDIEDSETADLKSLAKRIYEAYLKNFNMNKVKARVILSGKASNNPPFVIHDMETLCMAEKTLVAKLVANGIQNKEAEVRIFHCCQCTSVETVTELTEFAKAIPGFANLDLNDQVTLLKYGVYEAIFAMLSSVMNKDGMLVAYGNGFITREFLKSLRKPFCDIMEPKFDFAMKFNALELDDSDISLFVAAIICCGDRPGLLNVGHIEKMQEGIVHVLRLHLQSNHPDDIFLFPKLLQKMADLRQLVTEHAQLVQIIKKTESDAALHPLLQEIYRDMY
Outline: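 Cells plated at 2,000/well and held overnight at 37 C, 5% CO2, then compound added by pin tool for 6 hr; after PathHunter detection reagent and 60 min at room temperature, chemiluminescence from enzyme complementation was read.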

[13] = target: Nuclear receptor ROR-gamma (Homo sapiens) (UniProt P51449); assay: qHTS assay for small molecule antagonists of the retinoid-related orphan receptor gamma (ROR-gamma) signaling pathway (AID 651802; active means well fitted curve in the direction sought with a large enough effect; an effect the other way counts as inactive or inconclusive;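 further: CHO cells with doxycycline-induced ROR-gamma expression; nearly all actives have a fitted effect of over 60% in size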); details: ROR-gamma antagonist cell reporter assay; series mostly up to 92.2 µM
Sequence of Nuclear receptor ROR-gamma (Homo sapiens) (P51449 whole entry, looked up): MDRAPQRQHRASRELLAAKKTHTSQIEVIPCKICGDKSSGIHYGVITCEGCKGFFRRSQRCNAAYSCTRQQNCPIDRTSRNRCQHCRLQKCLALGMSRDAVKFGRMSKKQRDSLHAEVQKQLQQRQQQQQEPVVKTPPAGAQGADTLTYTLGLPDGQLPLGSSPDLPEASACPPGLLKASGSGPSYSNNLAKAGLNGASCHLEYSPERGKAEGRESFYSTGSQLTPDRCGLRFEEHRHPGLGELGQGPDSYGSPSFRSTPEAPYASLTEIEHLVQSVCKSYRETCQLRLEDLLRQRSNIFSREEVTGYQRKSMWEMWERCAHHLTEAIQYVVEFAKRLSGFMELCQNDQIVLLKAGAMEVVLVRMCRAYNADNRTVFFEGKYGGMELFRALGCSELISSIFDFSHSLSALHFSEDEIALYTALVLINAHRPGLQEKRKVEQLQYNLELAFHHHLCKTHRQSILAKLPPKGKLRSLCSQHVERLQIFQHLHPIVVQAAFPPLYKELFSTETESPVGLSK
Outline: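 Steps: cells dispensed; compound or DMSO transferred by pin tool; doxycycline added to induce the ROR response element-driven luciferase; plates held 16hr at 37C; ONE-Glo added and luminescence measured.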

[14] = qHTS assay for small molecule agonists of the antioxidant response element (ARE) signaling pathway measured by Nrf2-dependant transcriptional activity (AID 720636; active means well fitted curve in the direction sought with a large enough effect in the repeat runs; an effect the other way counts as inactive or inconclusive;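 further: HepG2 cells with an ARE-driven luciferase reporter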); details: ARE-luc HepG2, Nrf2 luciferase reporter, 16 h; series mostly up to 92.4 µM
Outline: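 Attachment 6 hr at 37 C, then compound versus DMSO vehicle for 16 hr in ARE-luc HepG2 cells (1% dialyzed FBS); luminescence recorded 30 min after ONE-Glo addition at room temperature.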

[15] = qHTS assay for small molecule agonists of the antioxidant response element (ARE) signaling pathway measured by Nrf2-dependant transcriptional activity - cell viability counter screen (AID 720653; active means well fitted curve in the direction sought with a large enough effect in the repeat runs; an effect the other way counts as inactive or inconclusive); details: ARE-bla HepG2 viability, CellTiter-Glo ATP luminescence, 16 h; stronger effect = lower value
Outline: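 ARE-bla HepG2 cells (2,000/well) rested 5 hrs at 37C/5% CO2, then exposed to compounds in DMSO for 16 hrs. Viability was read in the same wells as intracellular ATP by luminescence, 30 min at room temperature after reagent addition.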

[16] = target: Tumor necrosis factor (Homo sapiens) (UniProt P01375); assay: qHTS assay to identify small molecules that stimulate Tumor Necrosis Factor-alpha (TNF-alpha) secretion (AID 651757; active means well fitted curve in the direction sought with a large enough effect in the signal ratio; the % refers to the signal ratio); details: Human cells, HTRF 665/615 ratio; series mostly up to 92.2 µM
Sequence of Tumor necrosis factor (Homo sapiens) (P01375 whole entry, looked up): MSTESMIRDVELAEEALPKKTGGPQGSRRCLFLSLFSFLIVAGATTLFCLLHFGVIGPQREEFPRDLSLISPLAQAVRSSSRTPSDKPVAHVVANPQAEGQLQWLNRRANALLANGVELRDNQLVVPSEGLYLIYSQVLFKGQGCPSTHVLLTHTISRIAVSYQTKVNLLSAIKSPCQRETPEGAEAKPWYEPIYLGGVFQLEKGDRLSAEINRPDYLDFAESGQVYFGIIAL
Outline: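 Human monocytic THP-1 cells are plated, treated with compound and held at 37 C for 17 hrs. Labeled anti-TNF-alpha antibody mixture is then added; after 3 hr at room temperature, TR-FRET signal reports secreted TNF-alpha.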

[17] = qHTS assay for small molecule antagonists of the retinoid-related orphan receptor gamma (ROR-gamma) signaling pathway - cell viability counter screen (AID 720652; active means well fitted curve in the direction sought with a large enough effect in the repeat runs; an effect the other way counts as inactive or inconclusive;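 further: CHO reporter cells with doxycycline-induced ROR-gamma expression; compound exposure lasted 16 hr before ATP read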); details: RORgamma reporter cell line viability counter screen; series mostly up to 92.2 µM
Outline: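 Steps: seed CHO cells bearing TET-inducible ROR and ROR response element-luciferase; rest 5 hr at 37 C; add compound, then doxycycline; incubate 16 hr; add CellTiter-Glo and read luminescence as ATP-based viability.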

[18] = target: Voltage-gated inwardly rectifying potassium channel KCNH2 (Homo sapiens) (UniProt Q12809); assay: qHTS Assay for Small Molecule Inhibitors of the Human hERG Channel Activity (AID 588834; active means well fitted curve in the direction sought with a large enough effect; an effect the other way counts as inactive or inconclusive;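 further: top concentration of the series differs between compounds; lower thallium flux fluorescence means stronger hERG block; nearly all actives have a fitted effect of over 50% in size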); details: U2OS BacMam hERG, FluxOR thallium flux fluorescence; series mostly up to 92.2 µM
Sequence of Voltage-gated inwardly rectifying potassium channel KCNH2 (Homo sapiens) (Q12809 whole entry, looked up): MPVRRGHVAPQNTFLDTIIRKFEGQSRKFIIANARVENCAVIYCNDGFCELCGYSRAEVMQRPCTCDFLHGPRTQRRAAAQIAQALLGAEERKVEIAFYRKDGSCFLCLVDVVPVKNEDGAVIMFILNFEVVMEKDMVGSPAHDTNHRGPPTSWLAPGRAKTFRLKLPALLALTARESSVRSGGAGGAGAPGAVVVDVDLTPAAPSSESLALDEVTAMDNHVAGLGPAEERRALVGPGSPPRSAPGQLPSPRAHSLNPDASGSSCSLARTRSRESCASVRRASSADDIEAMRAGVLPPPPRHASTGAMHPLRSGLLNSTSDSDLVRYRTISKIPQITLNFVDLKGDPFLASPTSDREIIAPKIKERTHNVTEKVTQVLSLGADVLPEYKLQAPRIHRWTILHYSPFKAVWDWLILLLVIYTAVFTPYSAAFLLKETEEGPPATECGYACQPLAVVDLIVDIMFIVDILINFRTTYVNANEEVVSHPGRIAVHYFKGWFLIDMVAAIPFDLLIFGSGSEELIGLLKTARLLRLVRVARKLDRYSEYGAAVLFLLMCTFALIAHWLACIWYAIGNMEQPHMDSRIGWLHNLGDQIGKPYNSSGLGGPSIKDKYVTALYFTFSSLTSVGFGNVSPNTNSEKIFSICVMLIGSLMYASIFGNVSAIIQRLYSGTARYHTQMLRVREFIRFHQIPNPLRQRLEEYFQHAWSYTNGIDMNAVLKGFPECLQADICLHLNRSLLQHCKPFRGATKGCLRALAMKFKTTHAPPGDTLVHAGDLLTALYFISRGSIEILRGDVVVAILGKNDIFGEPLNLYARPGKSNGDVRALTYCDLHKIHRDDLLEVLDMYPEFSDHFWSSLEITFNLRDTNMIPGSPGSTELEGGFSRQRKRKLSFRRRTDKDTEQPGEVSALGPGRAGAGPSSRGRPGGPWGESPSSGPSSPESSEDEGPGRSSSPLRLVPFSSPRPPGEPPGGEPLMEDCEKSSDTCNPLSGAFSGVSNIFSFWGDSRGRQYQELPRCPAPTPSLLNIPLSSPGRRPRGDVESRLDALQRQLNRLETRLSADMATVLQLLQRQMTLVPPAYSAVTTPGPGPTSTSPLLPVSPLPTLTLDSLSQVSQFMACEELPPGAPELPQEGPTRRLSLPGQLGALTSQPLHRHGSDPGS
Outline: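 Step 1: BacMam hERG transduction of U2OS, 4 hrs RT. Step 2: overnight 37 °C, plate 2000 cells/well, 4 hr. Step 3: FluxOR load, compound 10 min, stimulate, read fluorescence.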

[19] = qHTS assay for small molecule agonists of the antioxidant response element (ARE) signaling pathway (AID 651741; active means well fitted activation curve with a large enough effect in the signal ratio; the % refers to the signal ratio); details: HepG2 ARE-bla reporter, beta-lactamase FRET ratio, 16 h; series mostly up to 96 µM
Outline: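 Reporter: beta-lactamase under ARE, stably in HepG2. Exposure: 16 h, 37 C, compounds delivered in DMSO by pin tool after 5 h cell preincubation. Readout: FRET substrate fluorescence after 2 h at RT.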

| SMILES | max response [1] | outcome [2] | outcome [3] | max response [4] | max response [5] | activity change % (negative = inhibition) [6] | activation [7] | activation [8] | Potency [9] | Potency [10] | activation [11] | max response [12] | Potency [13] | outcome [14] | max response [15] | Potency [16] | Potency [17] | Potency [18] | Potency [19] |
| --- | --- | --- | --- | --- | --- | --- | --- | --- | --- | --- | --- | --- | --- | --- | --- | --- | --- | --- | --- |
| Cc1ccc([N+](=O)[O-])c(N)c1 | 3% | inactive | inactive | -20.5% | -4.21% (inactive) | -0.142% (inactive) | -3.31% (inactive) | -0.448% (inactive) | inactive | inactive | 0.147% (inactive) | -3.68% (inactive) | inactive | inactive | 6.11% (inactive) |  |  |  |  |
| CC(C)(C)c1ccc(OCC2CO2)cc1 (stereo not given) | -13.4% | inactive | inactive | -2.99% | 11.5% (inactive) | 5.82% (inactive) |  |  | inactive | inactive | 8.83% (inactive) | -5.01% (inactive) | inactive | inactive | 4.81% (inactive) | inactive | inactive |  |  |
| ClC/C=C/CCl | -8.83% | inactive | inactive | -5.15% | 0.33% (inactive) | 19.3% (inactive) | -2.54% (inactive) |  | inactive | inactive |  | 1.16% (inactive) |  | inactive |  | inactive | inactive |  |  |
| CCCCC(CC)COC(=O)CCCCC(=O)OCC(CC)CCCC (stereo not given) | -13% and -12.5% | inactive | inactive | -3.16% and -14.9% | 12% (inactive) and 4.32% (inactive) |  | -0.514% (inactive) and -0.3% (inactive) | 0.278% (inactive) and -0.188% (inactive) | inactive | inactive | -0.729% (inactive) and -3.02% (inactive) | -4.18% (inactive) and -1.05% (inactive) |  | inactive | 11.7% (inactive) and -4.79% (inactive) | inactive | inactive | inactive | inactive |
